Targets with a hit are over-represented here; the source holds about 8,800 in all. About 0.5% of all pairs of compound and target were hits.
Tests used:
Test in all cases: log2 fold change, soluble protein after heating vs DMSO (PISA); higher = thermal stabilisation; K562 lysate, 10 uM; active = over 0.2 and 3.5 SD of the protein, either way, in both replicates (recomputed)
alvocidib = compound: CN1CC[C@H](c2c(O)cc(O)c3c(=O)cc(-c4ccccc4Cl)oc23)[C@H](O)C1 [alvocidib]
Summary of the method: (§1)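 Dounce homogenisation of K562 pellets in PBS pH 7.4 with 1 mM MgCl2 produced a crude extract, used at 1 mg/mL protein. Exposure to 10 μM compound lasted 30 min, and aliquots were then heated for 3 min across 48°C-58°C, pooled and brought to 0.5% NP-40 at 4°C. The supernatant after 21,000xg for 90 min was quantified by TMTpro 16plex LC-MS/MS with channel sums equalised. Duplicate values are given as log-two fold change in thermal stability relative to solvent controls.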

Tubastatin A = compound: CN1CCc2c(c3ccccc3n2Cc2ccc(C(=O)NO)cc2)C1 [Tubastatin A]
Summary of the method: as §1

[1] = compound: CNC(=O)C1=CC=CC=C1NC2=NC(=NC=C2Cl)NC3=C(C=C(C=C3)N4CCOCC4)OC
Summary of the method: as §1

defactinib = compound: CNC(=O)c1ccc(Nc2ncc(C(F)(F)F)c(NCc3nccnc3N(C)S(C)(=O)=O)n2)cc1 [defactinib]
Summary of the method: as §1

[2] = compound: CNc1nc(-c2ccc3c(N)n[nH]c3c2)cc(N2C[C@@H](C(=O)NC3CCCCC3)CC[C@H]2C)n1
Summary of the method: as §1

encorafenib = compound: COC(=O)N[C@@H](C)CNc1nccc(-c2cn(C(C)C)nc2-c2cc(Cl)cc(NS(C)(=O)=O)c2F)n1 [encorafenib]
Summary of the method: as §1

[3] = compound: COC(=O)[C@H](CCSC)NC(=O)C1=C(C=C(C=C1)NC[C@H](CS)N)C2=CC=CC=C2
Summary of the method: as §1

alisertib = compound: COc1cc(Nc2ncc3c(n2)-c2ccc(Cl)cc2C(c2c(F)cccc2OC)=NC3)ccc1C(=O)O [alisertib]
Summary of the method: as §1

[4] = compound: COc1cc2nc(-c3cc(F)ccc3O)nc(N[C@@H]3CNC[C@H]3C(C)(C)O)c2cc1OC
Summary of the method: as §1

gefitinib = compound: COc1cc2ncnc(Nc3ccc(F)c(Cl)c3)c2cc1OCCCN1CCOCC1 [gefitinib]
Summary of the method: as §1

Measured: log2 fold change

DOCK10 (UniProt Q96BY6)
Chain of UniProt Q96BY6 (Q96BY6 whole entry, looked up): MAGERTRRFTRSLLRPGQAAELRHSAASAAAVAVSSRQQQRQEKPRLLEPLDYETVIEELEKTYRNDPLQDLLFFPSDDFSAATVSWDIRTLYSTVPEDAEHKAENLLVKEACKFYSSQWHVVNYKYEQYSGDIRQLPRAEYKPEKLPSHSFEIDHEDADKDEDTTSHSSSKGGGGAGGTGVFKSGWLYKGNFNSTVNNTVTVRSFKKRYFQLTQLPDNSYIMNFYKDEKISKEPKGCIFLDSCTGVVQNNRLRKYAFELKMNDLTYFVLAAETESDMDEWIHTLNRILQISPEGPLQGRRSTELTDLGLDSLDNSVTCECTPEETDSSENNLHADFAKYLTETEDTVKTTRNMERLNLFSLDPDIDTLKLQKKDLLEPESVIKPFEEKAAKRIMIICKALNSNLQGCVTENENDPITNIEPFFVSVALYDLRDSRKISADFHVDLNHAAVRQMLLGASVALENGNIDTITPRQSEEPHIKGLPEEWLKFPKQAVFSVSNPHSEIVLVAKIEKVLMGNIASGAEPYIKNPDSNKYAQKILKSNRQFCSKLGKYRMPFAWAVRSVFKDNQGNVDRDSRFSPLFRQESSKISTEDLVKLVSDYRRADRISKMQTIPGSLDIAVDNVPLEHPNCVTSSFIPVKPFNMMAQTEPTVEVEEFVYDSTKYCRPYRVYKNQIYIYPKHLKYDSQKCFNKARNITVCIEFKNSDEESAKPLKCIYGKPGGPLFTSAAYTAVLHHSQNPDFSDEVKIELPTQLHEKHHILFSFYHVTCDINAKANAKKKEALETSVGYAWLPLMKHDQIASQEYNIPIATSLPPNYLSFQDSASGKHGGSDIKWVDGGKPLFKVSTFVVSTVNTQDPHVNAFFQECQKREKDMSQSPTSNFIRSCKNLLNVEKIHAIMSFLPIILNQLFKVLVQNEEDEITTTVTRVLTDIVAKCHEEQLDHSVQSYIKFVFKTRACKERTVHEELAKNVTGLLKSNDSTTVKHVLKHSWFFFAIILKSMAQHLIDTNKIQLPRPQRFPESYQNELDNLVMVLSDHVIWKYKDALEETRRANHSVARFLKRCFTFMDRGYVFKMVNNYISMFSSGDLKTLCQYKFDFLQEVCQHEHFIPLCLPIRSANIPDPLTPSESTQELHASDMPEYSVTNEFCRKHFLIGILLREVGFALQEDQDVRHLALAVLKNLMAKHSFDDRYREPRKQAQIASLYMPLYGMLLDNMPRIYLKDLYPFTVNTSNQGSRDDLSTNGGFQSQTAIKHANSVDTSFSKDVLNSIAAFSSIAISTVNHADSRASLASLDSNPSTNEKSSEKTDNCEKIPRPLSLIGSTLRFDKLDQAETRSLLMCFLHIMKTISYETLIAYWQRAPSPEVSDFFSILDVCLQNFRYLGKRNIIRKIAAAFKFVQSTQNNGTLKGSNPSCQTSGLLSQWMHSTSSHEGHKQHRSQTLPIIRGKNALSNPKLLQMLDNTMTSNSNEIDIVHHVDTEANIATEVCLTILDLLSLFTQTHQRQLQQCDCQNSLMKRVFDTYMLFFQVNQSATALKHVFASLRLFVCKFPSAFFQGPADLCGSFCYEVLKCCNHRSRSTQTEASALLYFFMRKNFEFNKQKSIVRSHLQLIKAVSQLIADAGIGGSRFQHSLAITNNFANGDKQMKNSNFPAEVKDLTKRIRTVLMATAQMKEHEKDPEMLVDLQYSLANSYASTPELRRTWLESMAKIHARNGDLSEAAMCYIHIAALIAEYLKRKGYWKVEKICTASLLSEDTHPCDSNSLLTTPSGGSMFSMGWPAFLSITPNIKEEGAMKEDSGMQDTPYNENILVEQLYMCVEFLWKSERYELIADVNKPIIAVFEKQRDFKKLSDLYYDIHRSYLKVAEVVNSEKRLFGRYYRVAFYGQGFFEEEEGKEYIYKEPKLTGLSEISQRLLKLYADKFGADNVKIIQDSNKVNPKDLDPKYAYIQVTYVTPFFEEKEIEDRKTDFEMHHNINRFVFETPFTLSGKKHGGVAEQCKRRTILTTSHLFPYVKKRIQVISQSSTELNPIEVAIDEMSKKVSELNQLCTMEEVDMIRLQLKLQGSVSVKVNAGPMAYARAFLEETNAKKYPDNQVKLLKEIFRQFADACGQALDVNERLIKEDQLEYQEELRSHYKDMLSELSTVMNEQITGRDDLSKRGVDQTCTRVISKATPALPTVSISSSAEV
inactive: alvocidib -0.354 | Tubastatin A -0.028 | [1] 0.208 | defactinib 0.133 | [2] 0.046 | encorafenib 0.067 | [3] -0.002 | alisertib 0.05 | [4] -0.042 | gefitinib 0.084

CMBL (UniProt Q96DG6)
inactive: alvocidib 0.006 | Tubastatin A 0.001 | [1] -0.012 | defactinib -0.051 | [2] 0.013 | encorafenib -0.051 | [3] -0.009 | alisertib 0.001 | [4] 0.038 | gefitinib 0.03

CSTB (UniProt P04080)
inactive: alvocidib -0.051 | Tubastatin A 0.089 | [1] -0.023 | defactinib 0.069 | [2] 0.011 | encorafenib 0.025 | [3] -0.011 | alisertib 0.023 | [4] -0.042 | gefitinib -0.143

CWC22 (UniProt Q9HCG8)
Chain of UniProt Q9HCG8 (Q9HCG8 whole entry, looked up): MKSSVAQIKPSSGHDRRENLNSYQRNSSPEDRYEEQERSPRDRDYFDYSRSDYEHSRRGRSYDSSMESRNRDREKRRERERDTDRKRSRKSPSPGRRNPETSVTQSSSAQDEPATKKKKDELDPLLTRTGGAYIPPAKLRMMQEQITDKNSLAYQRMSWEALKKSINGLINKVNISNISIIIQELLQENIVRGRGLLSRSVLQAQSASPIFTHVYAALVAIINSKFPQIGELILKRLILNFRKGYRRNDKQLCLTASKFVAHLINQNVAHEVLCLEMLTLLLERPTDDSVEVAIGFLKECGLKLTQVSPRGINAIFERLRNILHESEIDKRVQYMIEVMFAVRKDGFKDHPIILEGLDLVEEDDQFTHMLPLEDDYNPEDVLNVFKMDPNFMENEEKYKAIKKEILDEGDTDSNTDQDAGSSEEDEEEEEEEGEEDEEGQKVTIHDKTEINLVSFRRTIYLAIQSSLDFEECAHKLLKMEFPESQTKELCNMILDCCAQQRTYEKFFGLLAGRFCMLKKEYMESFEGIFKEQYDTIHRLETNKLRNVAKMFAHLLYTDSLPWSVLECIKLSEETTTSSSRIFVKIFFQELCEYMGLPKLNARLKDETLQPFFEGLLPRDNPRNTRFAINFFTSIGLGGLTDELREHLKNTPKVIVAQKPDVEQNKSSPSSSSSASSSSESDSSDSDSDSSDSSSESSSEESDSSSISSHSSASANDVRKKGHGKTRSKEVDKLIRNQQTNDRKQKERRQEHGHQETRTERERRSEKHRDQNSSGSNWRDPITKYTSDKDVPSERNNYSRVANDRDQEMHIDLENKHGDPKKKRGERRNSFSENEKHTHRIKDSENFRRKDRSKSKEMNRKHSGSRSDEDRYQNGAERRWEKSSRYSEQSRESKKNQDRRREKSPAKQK
inactive: alvocidib 0.112 | Tubastatin A -0.035 | [1] 0 | defactinib -0.026 | [2] -0.036 | encorafenib 0.046 | [3] 0.093 | alisertib -0.065 | [4] -0.058 | gefitinib -0.028

DES (UniProt P17661)
Chain of UniProt P17661 (P17661 whole entry, looked up): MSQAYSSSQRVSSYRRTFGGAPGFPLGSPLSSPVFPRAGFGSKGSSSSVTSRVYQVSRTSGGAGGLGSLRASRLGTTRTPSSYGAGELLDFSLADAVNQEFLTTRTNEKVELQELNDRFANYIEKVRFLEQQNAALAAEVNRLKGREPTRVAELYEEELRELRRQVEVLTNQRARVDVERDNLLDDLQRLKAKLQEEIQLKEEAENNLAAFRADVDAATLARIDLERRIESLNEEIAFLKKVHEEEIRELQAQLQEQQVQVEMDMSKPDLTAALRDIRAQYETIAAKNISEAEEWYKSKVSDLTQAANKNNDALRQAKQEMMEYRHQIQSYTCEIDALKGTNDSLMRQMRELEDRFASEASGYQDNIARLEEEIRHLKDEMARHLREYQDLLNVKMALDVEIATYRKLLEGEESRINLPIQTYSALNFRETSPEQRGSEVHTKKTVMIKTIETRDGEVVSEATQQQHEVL
inactive: alvocidib -0.144 | Tubastatin A 0.091 | [1] -0.023 | defactinib -0.056 | [2] 0.26 | encorafenib 0 | [3] -0.029 | alisertib -0.017 | [4] 0.117 | gefitinib 0.04

CSNK2A2 (UniProt P19784)
Chain of UniProt P19784 (P19784 whole entry, looked up): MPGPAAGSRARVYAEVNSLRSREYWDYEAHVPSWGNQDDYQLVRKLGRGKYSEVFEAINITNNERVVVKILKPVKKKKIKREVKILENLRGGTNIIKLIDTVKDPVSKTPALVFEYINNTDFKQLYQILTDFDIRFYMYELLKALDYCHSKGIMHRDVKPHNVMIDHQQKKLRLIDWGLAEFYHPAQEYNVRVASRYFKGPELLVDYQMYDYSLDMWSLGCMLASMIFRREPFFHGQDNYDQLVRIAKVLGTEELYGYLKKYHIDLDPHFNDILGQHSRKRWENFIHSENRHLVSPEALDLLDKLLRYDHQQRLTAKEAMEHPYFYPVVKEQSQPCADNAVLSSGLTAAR
inactive: alvocidib 0.101 | Tubastatin A -0.059 | [1] 0.321 | defactinib 0.172 | [2] -0.022 | encorafenib -0.047 | [3] 0.012 | alisertib 0.078 | [4] 0.135 | gefitinib 0.004

CHML (UniProt P26374)
Chain of UniProt P26374 (P26374 whole entry, looked up): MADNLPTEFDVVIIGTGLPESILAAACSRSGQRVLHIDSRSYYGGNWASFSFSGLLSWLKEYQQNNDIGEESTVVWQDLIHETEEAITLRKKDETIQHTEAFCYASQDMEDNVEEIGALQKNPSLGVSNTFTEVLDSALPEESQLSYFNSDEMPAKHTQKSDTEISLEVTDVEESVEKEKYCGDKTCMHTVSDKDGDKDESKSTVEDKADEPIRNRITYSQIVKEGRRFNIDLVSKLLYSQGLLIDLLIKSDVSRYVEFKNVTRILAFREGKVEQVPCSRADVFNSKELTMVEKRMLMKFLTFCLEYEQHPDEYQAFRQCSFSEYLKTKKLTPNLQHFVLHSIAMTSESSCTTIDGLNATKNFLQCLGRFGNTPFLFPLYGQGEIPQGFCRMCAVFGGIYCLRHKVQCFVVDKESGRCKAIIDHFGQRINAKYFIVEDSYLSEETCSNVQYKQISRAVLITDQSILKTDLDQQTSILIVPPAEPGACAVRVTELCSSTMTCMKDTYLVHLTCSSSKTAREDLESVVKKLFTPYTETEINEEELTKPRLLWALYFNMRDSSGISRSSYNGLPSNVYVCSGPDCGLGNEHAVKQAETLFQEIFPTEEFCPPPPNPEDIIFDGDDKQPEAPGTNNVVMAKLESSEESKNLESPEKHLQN
inactive: alvocidib -0.019 | Tubastatin A 0.008 | [1] -0.004 | defactinib -0.025 | [2] 0.002 | encorafenib 0.003 | [3] 0.005 | alisertib 0.014 | [4] 0.011 | gefitinib 0.012

COQ8A (UniProt Q8NI60)
inactive: alvocidib 0.051 | Tubastatin A -0.06 | [1] 0.384 | defactinib 0 | [2] 0.079 | encorafenib 0.145 | [3] -0.009 | alisertib -0.023 | [4] 0.009 | gefitinib 0.447

DHRS11 (UniProt Q6UWP2)
Chain of UniProt Q6UWP2 (Q6UWP2 whole entry, looked up): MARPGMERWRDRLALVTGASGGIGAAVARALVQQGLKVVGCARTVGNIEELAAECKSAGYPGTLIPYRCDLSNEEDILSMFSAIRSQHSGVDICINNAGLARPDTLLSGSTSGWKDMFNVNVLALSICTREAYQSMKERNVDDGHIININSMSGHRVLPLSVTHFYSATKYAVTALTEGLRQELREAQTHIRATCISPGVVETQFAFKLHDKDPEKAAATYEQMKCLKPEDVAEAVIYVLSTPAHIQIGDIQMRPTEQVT
inactive: alvocidib -0.001 | Tubastatin A -0.083 | [1] 0.055 | defactinib 0.021 | [2] 0.031 | encorafenib 0.024 | [3] 0.109 | alisertib -0.074 | [4] 0.031 | gefitinib -0.022

DIAPH3 (UniProt Q9NSV4)
inactive: alvocidib 0.041 | Tubastatin A -0.195 | [1] 0.004 | defactinib -0.024 | [2] -0.027 | encorafenib 0.118 | [3] 0.085 | alisertib 0.056 | [4] -0.015 | gefitinib 0.06

CKAP5 (UniProt Q14008)
inactive: alvocidib 0.008 | Tubastatin A -0.076 | [1] 0.019 | defactinib 0.008 | [2] 0.003 | encorafenib 0.013 | [3] 0.074 | alisertib 0.012 | [4] 0.007 | gefitinib -0.005

COTL1 (UniProt Q14019)
Chain of UniProt Q14019 (Q14019 whole entry, looked up): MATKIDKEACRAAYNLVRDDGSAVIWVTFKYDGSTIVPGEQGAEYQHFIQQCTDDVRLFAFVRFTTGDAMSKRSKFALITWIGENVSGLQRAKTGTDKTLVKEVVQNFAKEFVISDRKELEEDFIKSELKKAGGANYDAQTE
inactive: alvocidib 0.021 | Tubastatin A 0.004 | [1] -0.021 | defactinib -0.04 | [2] -0.008 | encorafenib -0.033 | [3] -0.029 | alisertib -0.009 | [4] -0.001 | gefitinib -0.002

CLPB isoform 2 (UniProt Q9H078)
inactive: alvocidib 0.065 | Tubastatin A -0.075 | [1] 0.031 | defactinib 0.086 | [2] -0.049 | encorafenib 0.025 | [3] -0.053 | alisertib 0.001 | [4] -0.036 | gefitinib 0.034

CNOT4 isoform 6 (UniProt O95628)
inactive: alvocidib 0.015 | Tubastatin A -0.011 | [1] -0.009 | defactinib 0.001 | [2] -0.069 | encorafenib 0.076 | [3] -0.051 | alisertib -0.003 | [4] -0.041 | gefitinib -0.007
